Test results as given in PubChem BioAssay AID624404 (Broad Institute, 2012).
Hit rate of the full screen: of about 1,800 compounds, about 710 (39%) were called active. About 28% were inconclusive and are not listed.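 How the source made its calls: active means luciferase signal rise whose fitted curve crosses a set activity limit at or below the top valid tested dose; inconclusive means flat fit with 30 to 70% rise, or poor fit; inactive means signal falling, flat within 30%, or crossing above top dose.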 The list is a sample of the results. Results with a measured potency or affinity are listed apart.

Assay: reporter signal increase, D54 LucT cells – cell-based, luminescence, cherry pick, counter-screen for N-linked glycosylation inhibitor project, dose response (AID 624404)
Settings: D54 LucT luciferase reporter counterscreen, 24 h; series mostly up to 19.5 µM
In the case of Cc1nc([N+](=O)[O-])c(Sc2nc3ccccc3[nH]2)n1Cc1ccccc1, the outcome is reported as “inactive”.
For COc1ccc(OC)c(NS(=O)(=O)c2ccc(SC)cc2)c1, the outcome was “inactive”.
With O=C1/C(=C/c2ccccc2)CCc2ccc(Cl)nc21 the outcome was “inactive”.
For c1cc2c3c(cccc3c1)C(N1CCCCC1)=N2, the outcome was “inactive”.
For Nc1c(N(CCC2=CCCCC2)C(=O)COc2ccc(F)cc2Cl)c(=O)[nH]c(=O)n1Cc1ccccc1, the outcome was “inactive”.
With COc1ccc(-c2cc(C(F)F)n3ncc(C(=O)N4CCc5ccccc54)c3n2)cc1 the outcome was “inactive”.
With O=c1cc(-c2ccccc2)[nH]n1-c1nc2ccccc2[nH]1 the outcome was “inactive”.
In the case of CCCCCc1ccc(OCCC[n+]2ccccc2)c(CCCCC)c1, the outcome is reported as “inactive”.
In the case of Cc1cnc(C(=O)OCC(=O)NC2CCCCCCC2)cn1, the outcome is reported as “inactive”.
With NC(=O)[C@H]1CC2(CC(c3cccc(NC(=O)COc4ccc(Cl)cc4)c3)=NO2)CN1C(=O)C(c1ccccc1)c1ccccc1 (stereo partly specified) the outcome was “inactive”.
With O=C(N/N=C\c1cccnc1)c1cc(-c2ccccc2)nc2c(Cl)cccc12 the outcome was “inactive”.
With COc1ccc(NC(=O)c2nc(C)c(C3(C)CC(c4ccccc4)=NO3)s2)cc1 (stereo unspecified) the outcome was “inactive”.
With CCOC(=O)C1=C(Cc2ccc(F)cc2)C(=O)c2ccccc2C1=O the outcome was “inactive”.
With CCOC(=O)c1c(C)nc2sc3c(=O)n(-c4ccc(C)cc4)cnc3c2c1-c1ccc(OC)cc1 the outcome was “inactive”.
In the case of COC(=O)c1ccccc1NC(=O)Cn1nnc(-c2ccc(OC)cc2)n1, the outcome is reported as “inactive”.
In the case of COc1ccc(Cn2c(=O)cc(N)n(-c3ccccc3C)c2=O)cc1, the outcome is reported as “inactive”.
In the case of CCOc1ccc(OCC(=O)N(CCC2=CCCCC2)c2c(N)n(Cc3ccccc3)c(=O)[nH]c2=O)cc1, the outcome is reported as “inactive”.
For CC(C)CN(C(=O)COC(=O)CCSc1ccc(Cl)cc1)c1c(N)n(Cc2ccccc2)c(=O)[nH]c1=O, the outcome was “inactive”.
For COc1ccc(-c2cc(-c3ccccc3)c(C#N)c(S(C)=O)n2)cc1 (stereo unspecified), the outcome was “inactive”.
For Cc1cc(Br)cc2c(C(=O)Nc3c(C)n(C)n(-c4ccccc4)c3=O)cc(-c3cccs3)nc12, the outcome was “inactive”.
With CCCn1c(CN2CCN(C(=O)OCC)CC2)nc2cc(NC(=O)CC)ccc21 the outcome was “inactive”.
With CN1CCN(CC(=O)Nc2cc(N(C)C)nc3ccccc23)CC1 the outcome was “inactive”.
For CC(C)(C)NCC(O)CON=C1c2ccccc2-c2ccccc21 (stereo unspecified), the outcome was “inactive”.
With Cc1ccccc1OCCOC(=O)c1c(-c2ccccc2)noc1C the outcome was “inactive”.
With Cc1ccc(-c2cc(C(F)F)n3ncc(C(=O)N4CCc5ccccc54)c3n2)cc1 the outcome was “inactive”.
In the case of CC(C)Oc1ccccc1C1CC(=O)Nc2cc3c(cc21)OCO3 (stereo unspecified), the outcome is reported as “inactive”.
In the case of CCOc1cccc2sc(Nc3nc4ccc(NC(C)=O)cc4s3)nc12, the outcome is reported as “inactive”.
In the case of Cc1cc(C)c2c(N)c3ccccc3nc2n1, the outcome is reported as “inactive”.
With CCc1ccc2nc3nc(C)cc(C)c3c(N)c2c1 the outcome was “inactive”.
With C=CCN1c2ccccc2[C@]23C[C@@H](C(=O)OC)N(C(=O)c4ccc(Br)cc4)C2=NC(C(=O)OC)=C(C(=O)OC)[C@H]13 the outcome was “inactive”.
In the case of COC(=O)C1=C(C(=O)OC)[C@@H]2N(Cc3ccccc3)c3ccccc3[C@@]23C[C@@H](C(=O)OC)N(C(=O)c2cc(C)oc2C)C3=N1, the outcome is reported as “inactive”.
With CCCOC(=O)c1[nH]c2c(c1C)C(=O)CC(c1cccs1)C2 (stereo unspecified) the outcome was “inactive”.
With COc1cc(/C=C2/C(=O)N(C)C(=S)N2C)ccc1OCc1cccc(F)c1 the outcome was “inactive”.
With COc1ccc(/C=C2\SC(=S)N(CCC(=O)NC3CCCC3)C2=O)cc1OC the outcome was “inactive”.
In the case of COc1cc2c3c(cccc3c1)C(=O)N(CCN1CCCC1)C2=O, the outcome is reported as “inactive”.
With Cc1ccc(C)c(N2CCN(S(=O)(=O)c3ccc(-c4ccc(=O)[nH]n4)o3)CC2)c1 the outcome was “inactive”.
For CC(=O)c1cccc(-c2ccnc3c2CC(C(=O)NCc2cccs2)O3)c1 (stereo unspecified), the outcome was “inactive”.
With CC1(C(=O)NCc2cccs2)Cc2c(-c3ccc(C(N)=O)cc3)ccnc2O1 (stereo unspecified) the outcome was “inactive”.
For CC(=O)Nc1cccc(-c2ccnc3c2CC(C(=O)NCc2ccc(F)c(F)c2)O3)c1 (stereo unspecified), the outcome was “inactive”.
For Cc1ccc(CNC(=O)Cc2ccc(-n3c(=O)[nH]c4ccsc4c3=O)cc2)cc1, the outcome was “inactive”.
In the case of COc1cc(C2CC(=O)Nc3cc(C)c(C)cc32)cc(OC)c1OC (stereo unspecified), the outcome is reported as “inactive”.
For CN1CCN(C(c2ccc(Br)cc2)c2cc(Cl)c3cccnc3c2O)CC1 (stereo unspecified), the outcome was “inactive”.
In the case of COc1ccc2noc3c2c1C(=O)c1ccccc1-3, the outcome is reported as “inactive”.
In the case of COc1cc(C)c2sc3ccccc3c(=O)c2c1NCCN(C)C, the outcome is reported as “inactive”.
In the case of COc1ccc2sc3cccc(NCCN(C)C)c3c(=O)c2c1, the outcome is reported as “inactive”.
In the case of CCN(CC)CCCNc1ccc2ncn3c4ccc(O)cc4c(=O)c1c23, the outcome is reported as “inactive”.
For CN(C)CCNc1ccc2nnn3c4ccc(O)cc4c(=O)c1c23, the outcome was “inactive”.
In the case of COc1ccc(-n2c(C)cc(C(=O)CCl)c2C)cc1, the outcome is reported as “inactive”.
In the case of c1ccc2sc(Sc3ncnc4sccc34)nc2c1, the outcome is reported as “inactive”.
For COc1ccc2c(C)nc(Nc3nc(-c4ccccc4)cc(=O)[nH]3)nc2c1, the outcome was “inactive”.
For O=C(NCc1cccs1)C1CC(c2ccc(Cl)c(Cl)c2)=NO1 (stereo unspecified), the outcome was “inactive”.
With COc1cc(OC)c(C2=NOC(C(=O)NCc3cccs3)C2)cc1Cl (stereo unspecified) the outcome was “inactive”.
For COc1ccc(C2=NOC(C(=O)NCc3ccco3)C2)cc1OC (stereo unspecified), the outcome was “inactive”.
With Cn1c(SCC(=O)c2ccccc2)ncc(C(=O)Nc2ccc(F)cc2)c1=O the outcome was “inactive”.
For CCn1cc2nc(SCC(=O)Nc3ccc(OC)cc3OC)n(Cc3ccc(OC)cc3)c(=O)c2n1, the outcome was “inactive”.
For CC(=O)c1cccc(NC(=O)CSc2ncc(C(=O)Nc3ccccc3)c(=O)n2C)c1, the outcome was “inactive”.
With COc1ccc(CN(C)c2ncnc3sccc23)c(OC)c1OC the outcome was “inactive”.
In the case of O=C(N/N=C/c1cccnc1)c1cc(-c2ccc(Br)cc2)nc2ccccc12, the outcome is reported as “inactive”.
In the case of Cc1ccc(/C=N/NC(=O)c2c(C)nc3ccc(Br)cn23)cc1, the outcome is reported as “inactive”.
For NC(N)=N/N=C/c1ccc2cccc(OCc3ccccc3)c2n1, the outcome was “inactive”.
With Cc1ccc(/C=N/NC(=O)CCn2nc(C)cc2C)c(C)c1 the outcome was “inactive”.
With Brc1ccc(CSc2ccc3nnc(-c4cccnc4)n3n2)cc1 the outcome was “inactive”.
In the case of Cc1ccccc1OCCc1c(C)[nH]c(=S)[nH]c1=O, the outcome is reported as “inactive”.
With CCN1Cc2c(/C=C/c3ccccc3)nc3ccc(OC)cc3c2N(c2cccc(Cl)c2)C1 the outcome was “inactive”.
With O=C(Nc1nc2ccccc2c(=O)s1)c1ccco1 the outcome was “inactive”.
In the case of COc1cc2nc(NC(=O)c3ccccc3)sc(=O)c2cc1OC, the outcome is reported as “inactive”.
For Cc1ccc(C(=O)NC(=C(Cl)Cl)S(=O)(=O)c2ccc(C)cc2)cc1, the outcome was “inactive”.
With CC(=O)N(C1=C(Cl)C(=O)c2ccccc2C1=O)C1CCCCC1 the outcome was “inactive”.
With COc1ccccc1OCC(=O)NNC(=O)c1ccoc1C the outcome was “inactive”.
In the case of COc1cc2cc(C(c3nnnn3C(C)(C)C)N3CCc4ccccc4C3)c(=O)[nH]c2cc1OC (stereo unspecified), the outcome is reported as “inactive”.
With Cc1cc(Nc2cc(Cl)cc(Cl)c2)nc(N)n1 the outcome was “inactive”.
With CC(=O)c1ccc(Oc2cc(C)nc(-n3nc(C)cc3C)n2)cc1 the outcome was “inactive”.
For CCN1/C(=C/c2ccc3ccccc3[n+]2CC)C=Cc2ccccc21, the outcome was “inactive”.
For CCCCCCCCCCn1c2c(c(=N)c3c1CCC3)CCC2, the outcome was “inactive”.
In the case of COc1ccc2cc(C)c3nnc(SCC(=O)Nc4nc(-c5ccc(F)cc5)cs4)n3c2c1, the outcome is reported as “inactive”.
In the case of COCCN(C(=O)CCl)C(C(=O)NC1CCCCC1)c1ccccc1C (stereo unspecified), the outcome is reported as “inactive”.
In the case of COc1ccc(C(C)(O)c2nc(-c3ccc(F)cc3OC)cs2)cc1 (stereo unspecified), the outcome is reported as “inactive”.
With Nc1cccc2c1C(=O)N(C(=O)/C=C/c1ccc(F)cc1)C2=O the outcome was “inactive”.
In the case of CC(=O)Cn1ncc(Br)c(Br)c1=O, the outcome is reported as “inactive”.
With Cn1c(Cl)cnc1C1CC(=O)c2cc(Cl)ccc2O1 (stereo unspecified) the outcome was “inactive”.
In the case of O=C(Nc1ccc(N2CCCC2)c(Cl)c1)c1ccc([N+](=O)[O-])o1, the outcome is reported as “inactive”.
With Cc1c(C(=O)Nc2ccc3oc(-c4cccnc4)nc3c2)oc2ccccc12 the outcome was “inactive”.
For O=C(N/N=C\C=C\c1ccc([N+](=O)[O-])o1)c1cccs1, the outcome was “inactive”.
With O=C(Nc1ccc(-c2nc3cc(NC(=O)c4cccs4)ccc3o2)cc1)c1cccs1 the outcome was “inactive”.
With O=C(NCc1ccccc1)C(=O)NCC1COc2ccccc2O1 (stereo unspecified) the outcome was “inactive”.
In the case of CN=c1sc(C(=O)Nc2cccc(Cl)c2)cc(=O)n1C, the outcome is reported as “inactive”.
For O=C(CN1C(=O)/C(=C\c2ccc(F)cc2)Oc2ccccc21)N1CCN(c2ccccn2)CC1, the outcome was “inactive”.
In the case of O=C1CCCC2=C1C(c1ccc(Cl)cc1)n1c(s/c(=C\c3ccc4ccncc4c3)c1=O)=N2 (stereo unspecified), the outcome is reported as “inactive”.
In the case of COc1cccc(-n2c(SCC(=O)NC3CCCCC3)nc3n[nH]c(C)c3c2=N)c1, the outcome is reported as “inactive”.
With COc1ccc(C(=O)/C=C\c2ccc(NC(=O)c3cccs3)cc2)cc1 the outcome was “inactive”.
For O=C1CCCN1CCCNc1nc(NCc2ccccc2)nc2ccsc12, the outcome was “inactive”.
For Cc1ccsc1CNc1ncnc2ccc(-c3c(C)noc3C)cc12, the outcome was “inactive”.
For COc1ccc(C(=O)c2cc([N+](=O)[O-])ccc2N2CCN(C)CC2)cc1, the outcome was “inactive”.
In the case of CCOc1cc(/C=C/C(=O)c2ccc3c(c2)OCCO3)ccc1OCC(=O)N(C)C, the outcome is reported as “inactive”.
With COc1cc(/C=C/C(=O)c2ccc3c(c2)OCCO3)cc(OC)c1OC the outcome was “inactive”.
In the case of CN(C)c1ccc(/C=C/C(=O)c2ccc(C(C)(C)C)cc2)cc1[N+](=O)[O-], the outcome is reported as “inactive”.
For COC(=O)C(=Cc1ccc(-c2ccsc2C(=O)OC)o1)C(=O)OC, the outcome was “inactive”.
With O=c1c2ccccc2sc2c(CO)ccc(NCCN3CCCCC3)c12 the outcome was “inactive”.
With Cc1ccc2cc3c(N)c4c(C)ccc(C)c4nc3nc2c1 the outcome was “inactive”.
For CCC1=Nc2cc(C(=O)NCc3ccco3)ccc2Sc2ccc(Cl)cc21, the outcome was “inactive”.
In the case of CC1=Nc2cc(C(=O)NCC3CCCO3)ccc2Sc2ccc(Br)cc21 (stereo unspecified), the outcome is reported as “inactive”.
For O=C(/C=C/c1ccc([N+](=O)[O-])cc1)/C=C/c1ccco1, the outcome was “inactive”.
In the case of CC(NC(=O)c1cccc2ccccc12)c1ccc2c(c1)CCCC2 (stereo unspecified), the outcome is reported as “inactive”.
In the case of COc1cc2cc(/C=C/C(=O)c3ccco3)c(Cl)nc2cc1OC, the outcome is reported as “inactive”.
In the case of O=C(Oc1c(Cl)cc(Cl)c2cccnc12)c1ccco1, the outcome is reported as “inactive”.
For CCOc1ccc2[nH]c(=O)c(CN(Cc3ccc(F)cc3)C(=O)c3ccco3)cc2c1, the outcome was “inactive”.
